From PubChem BioAssay (NCI)
This is part of a sample that, as a whole, favours compounds with a hit. Of some 83,000 tested, about 20% had one in any assay.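 Assay: single dose, 48 h. Readout: percent growth (0 = no net growth; negative = cell death). Active: <10.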 Calls of active or inactive are those of the source.

How the values were obtained:
Test in all cases: NCI-60 one-dose screen, 48 h (100 = growth as untreated, 0 = no growth, -100 = all killed)
Conditions in all cases: 10 µM
SK-MEL-2 melanoma = test system: SK-MEL-2 melanoma
EKVX NSCLC = test system: EKVX NSCLC
UO-31 renal = test system: UO-31 renal
TK-10 renal = test system: TK-10 renal
ACHN renal = test system: ACHN renal
CAKI-1 renal = test system: CAKI-1 renal
A498 renal = test system: A498 renal
CCRF-CEM leukemia = test system: CCRF-CEM leukemia
MOLT-4 leukemia = test system: MOLT-4 leukemia

| SMILES | growth (SK-MEL-2 melanoma) | growth (EKVX NSCLC) | growth (UO-31 renal) | growth (TK-10 renal) | growth (ACHN renal) | growth (CAKI-1 renal) | growth (A498 renal) | growth (CCRF-CEM leukemia) | growth (MOLT-4 leukemia) |
| --- | --- | --- | --- | --- | --- | --- | --- | --- | --- |
| CCCCCCCCCCN=C(c1ccc(N(C)C)cc1)c1ccc(N(C)C)cc1 | 23.3% (inactive) | 29.3% (inactive) | 52.8% (inactive) | 55.7% (inactive) | 43.3% (inactive) | 35.7% (inactive) | -9.41% (active) | 28.1% (inactive) | 24.6% (inactive) |
| CN(C)Cc1cccs1 | 103% (inactive) | 103% (inactive) | 82.9% (inactive) | 101% (inactive) | 96.7% (inactive) | 98.3% (inactive) | 117% (inactive) | 80% (inactive) | 96.3% (inactive) |
| Cc1cc(C)c2nc(C)c(C)[n+]([O-])c2c1 | 106% (inactive) | 99.1% (inactive) | 88.3% (inactive) | 99.3% (inactive) | 109% (inactive) | 96.9% (inactive) | 146% (inactive) | 66% (inactive) | 83.1% (inactive) |
| CC1(C)CNC(=O)N1 | 98.8% (inactive) | 96% (inactive) | 87.7% (inactive) | 97.7% (inactive) | 110% (inactive) | 97.1% (inactive) | 95.5% (inactive) | 95.4% (inactive) | 101% (inactive) |
| O=C(N/N=c1/ccoc2cccnc12)N1CCN(c2ncccn2)CC1 | 11.8% (inactive) | 17.4% (inactive) | 24.8% (inactive) | 27.4% (inactive) | 25.1% (inactive) | 26% (inactive) | 45.3% (inactive) | 30.5% (inactive) | 8.23% (active) |
| O=c1cc(CSc2nnc(-c3ccccc3)n2-c2ccc(F)cc2)c2ccc3ccccc3c2o1 | 79.7% (inactive) | 95.3% (inactive) | 65.6% (inactive) | 104% (inactive) | 99% (inactive) | 88.6% (inactive) | 118% (inactive) | 108% (inactive) | 82.7% (inactive) |
| CC(C)c1[nH]nc2c(NCc3ccc(-c4ccccn4)cc3)nc(SCCN(C)C)nc12 | -65.6% (active) | -5.89% (active) | 16.7% (inactive) | 6.52% (active) | 7.84% (active) | 18.9% (inactive) | -66.3% (active) | 1.67% (active) | -8.11% (active) |
| O=C(N/N=C\c1cc(Cl)ccc1O)c1ccncc1 | 96.9% (inactive) | 83.2% (inactive) | 41.6% (inactive) | 66.3% (inactive) | 27.7% (inactive) | 49.2% (inactive) | 104% (inactive) | 11.3% (inactive) | 15.9% (inactive) |
| CNC(=O)c1cc(Oc2ccc(NC(=O)Nc3ccc(Cl)c(OC4CCCCC4)c3)c(F)c2)ccn1 | 55.3% (inactive) | 27.7% (inactive) | 43.1% (inactive) | 51.9% (inactive) | 29.8% (inactive) | 41.9% (inactive) | 57.5% (inactive) | 35.4% (inactive) | 24.1% (inactive) |
| O=[N+]([O-])c1ccc(Br)o1 | 94.4% (inactive) | 101% (inactive) | 90% (inactive) | 96.4% (inactive) | 100% (inactive) | 98.3% (inactive) | 102% (inactive) | 114% (inactive) | 106% (inactive) |
| c1ccc(CC(NCCNC(Cc2ccccc2)c2ccccc2)c2ccccc2)cc1 (configuration not stated) | 69.8% (inactive) | 23% (inactive) | 27.3% (inactive) | 61.1% (inactive) | 20.6% (inactive) | 7.43% (active) | 61.8% (inactive) | 10.1% (inactive) | -13.2% (active) |
| CC(=O)c1ccc(NCn2nc(-c3ccc(Cl)cc3)oc2=S)cc1 | 99.3% (inactive) | 103% (inactive) | 95.8% (inactive) | 95.9% (inactive) | 96.1% (inactive) | 97% (inactive) | 106% (inactive) | 103% (inactive) | 81.8% (inactive) |
| CCc1c(C(=O)NCc2c(O)ccc3cccc(O)c23)[nH]c(C)c1C(C)=O | 32.7% (inactive) | 27.6% (inactive) | 12.5% (inactive) | 46.8% (inactive) | 11.6% (inactive) | 34.2% (inactive) | 49.3% (inactive) | 16.6% (inactive) | 19.6% (inactive) |
| COc1ccc(COC(=O)CC(C)C)cc1 | 101% (inactive) | 101% (inactive) | 93.5% (inactive) | 90.6% (inactive) | 105% (inactive) | 98.7% (inactive) | 117% (inactive) | 102% (inactive) | 98.8% (inactive) |
| Cc1ccc(C)c(S(=O)(=O)NC2c3ccccc3Oc3ccccc32)c1 | 101% (inactive) | 100% (inactive) | 81.4% (inactive) | 90.7% (inactive) | 82.3% (inactive) | 88.7% (inactive) | 90.9% (inactive) | 73.7% (inactive) | 89.3% (inactive) |
| CCCCCCN=C(N)CCCCCCCCCCC(N)=NCCCCCC | 38.3% (inactive) | 34.6% (inactive) | 78.6% (inactive) | 55.6% (inactive) | 48.5% (inactive) | 55.9% (inactive) | 37% (inactive) | 29.5% (inactive) | 38.2% (inactive) |
| CCCCn1c(=O)[nH]c(N)c(C(c2ccc(Cl)cc2)c2c(N)[nH]c(=O)n(CCCC)c2=O)c1=O | 6.4% (active) | 48.6% (inactive) | 95.4% (inactive) | 50.7% (inactive) | 67.2% (inactive) | 90.7% (inactive) | 89.3% (inactive) | 16.7% (inactive) | -11.8% (active) |
| O=C(c1ccccc1)C(Nc1ccccc1)c1ccccc1 (configuration not stated) | 90.9% (inactive) | 86.2% (inactive) | 66.9% (inactive) | 93.6% (inactive) | 89.2% (inactive) | 87.3% (inactive) | 94.6% (inactive) | 94.1% (inactive) | 90.8% (inactive) |
| C[N+]1=C(/C=C/c2ccc(I)cc2)C(C)(C)c2ccccc21 | 95.6% (inactive) | 91.5% (inactive) | 83.5% (inactive) | 89.2% (inactive) | 94.7% (inactive) | 94.4% (inactive) | 104% (inactive) | 2.26% (active) | 8.77% (active) |
| COC(=O)c1cnc2c(c1)Oc1ccccc1-c1ccnn1-2 | 96.3% (inactive) | 92.1% (inactive) | 80.8% (inactive) | 95.3% (inactive) | 101% (inactive) | 86.8% (inactive) | 90.4% (inactive) | 94.9% (inactive) | 91.1% (inactive) |
| Clc1cc(Cl)c(OCCCCCCN2CCNCC2)c(Cl)c1 | 65.2% (inactive) | 63.3% (inactive) | 73.2% (inactive) | 65.9% (inactive) | 47.2% (inactive) | 32.3% (inactive) | 48.1% (inactive) | 10.7% (inactive) | -9.72% (active) |
| CN(C)c1ccc2c(c1)OC(N)=C(C#N)C2c1ccc2c(c1)CCCN2C (configuration not stated) | 30.7% (inactive) | 34.5% (inactive) | 51.4% (inactive) | 70.3% (inactive) | 52.8% (inactive) | 40% (inactive) | -8.42% (active) | 24.5% (inactive) | 35.8% (inactive) |
| CCc1cc2n(n1)-c1ncc(C(=O)OC)cc1Oc1ccccc1-2 | 106% (inactive) | 98.5% (inactive) | 88.8% (inactive) | 96.1% (inactive) | 108% (inactive) | 94% (inactive) | 101% (inactive) | 95.2% (inactive) | 95% (inactive) |
| CNC(=O)c1cc(Oc2ccc(NC(=O)Nc3ccc(Cl)c(OC(C)C)c3)c(F)c2)ccn1 | 50.2% (inactive) | 34.8% (inactive) | 45.2% (inactive) | 66.7% (inactive) | 41.9% (inactive) | 64.1% (inactive) | 48.7% (inactive) | 46.8% (inactive) | 30.9% (inactive) |
| CCC(OC(=O)CC(C)C)c1ccccc1 (configuration not stated) | 100% (inactive) | 99.4% (inactive) | 95.1% (inactive) | 91.1% (inactive) | 104% (inactive) | 97.9% (inactive) | 102% (inactive) | 104% (inactive) | 98.1% (inactive) |
| CCCCCCCCCCSC(=N)N (tested in a mixture with another compound) | 81.2% (inactive) | 74.8% (inactive) | 64.4% (inactive) | 90.1% (inactive) | 81.1% (inactive) | 87.9% (inactive) | 80.1% (inactive) | 56.2% (inactive) | 43.9% (inactive) |
| CCC1(C)OC(=O)NC1=O (configuration not stated) | 106% (inactive) | 101% (inactive) | 88.6% (inactive) | 99.3% (inactive) | 102% (inactive) | 97.8% (inactive) | 125% (inactive) | 83.1% (inactive) | 112% (inactive) |
| COC(=O)[C@]12CC[C@@H](C)[C@H](C)[C@@H]1C1=CC[C@@H]3[C@@]4(C)CC(=O)[C@H](O)[C@@](C)(CO)[C@@H]4C(=O)C[C@@]3(C)[C@]1(C)CC2 | -4.44% (active) | 3.1% (active) | -75.4% (active) | 22.1% (inactive) | -51.5% (active) | -66.4% (active) | -11.3% (active) | -13.7% (active) | -31.8% (active) |
